Source: PubChem (National Center for Advancing Translational Sciences (NCATS))
TDP1 cell CPT = DT40-hTDP1 cell growth loss with CPT | chicken DT40 Tdp1-/-;hTDP1 cells + 20 nM CPT, ATP luminescence, 48 h | actives 12% (n = 420,000) | Potency, µM (top dose mostly 46.2 µM), inactives show top-dose activity change, negative = growth inhibition, most hits filed as inhibitors; note: % is set by controls: 0 for no effect and ±100 for the full control effect; nearly all actives have a fitted effect of over 55% in size
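Chicken DT40 Tdp1-/- cells complemented with human TDP1, 400 cells/well, exposed to compounds plus 20 nM camptothecin for at least 48 h at 37 C; viability read as ATP content by CellTiter-Glo luminescence.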
ATXN2 expr inh = inhibitors of ATXN2 expression; HEK-293 ATXN2-luciferase reporter, luminescence, 24 h; Potency, µM (top dose mostly 57 µM), for inactives: top-dose activity change, negative = inhibition, actives largely listed as inhibitors; actives 0.72% (n = 360,000); AID 1745845; note: % is set by controls: 0 for no effect and ±100 for the full control effect; nearly all actives have a fitted effect of over 55% in size
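qHTS (up to 57 uM final) was run with 24 h compound exposure of reporter cells at 37 °C. Each well was multiplexed: SteadyGlo luminescence measured ATXN2-luciferase expression after a fluorogenic Gly-Phe-AFC viability readout (25 uM final).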
ATXN viability = cell viability loss in ATXN counter-screen | S2 cells (HEK-293 line with an ATXN2-luciferase reporter) viability, CellTiter-Fluor protease fluorescence, 24 h | actives 0.49% (n = 400,000) | Potency, µM (highest dose often 56.7 µM), hits mostly cytotoxic | AID 651635; note: nearly all actives have a fitted effect of over 40% in size
HepG2 tox-1 = HepG2 cytotoxicity, counter-screen for TGF-b inhibitors; HepG2 CAGA-GFP viability, ATP luminescence, 18 h; Potency, µM (top dose mostly 46.1 µM), inactives show at the top dose activity change, negative = cytotoxicity, usual class: cytotoxic; actives 0.76% (n = 410,000); AID 588856
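CellTiter-Glo luminescence gave cytotoxicity after 18 hours at 37 degrees C. The cells were HepG2 CAGA-GFP in 1% FBS DMEM, stimulated with 500 pg/mL TGF-beta after compound addition. %Activity was normalised to no-cell wells (complete cell-killing) and DMSO (no toxicity), and curves were fitted and classified.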
TGFb inhibitor = blocks TGF-b signaling | HepG2 CAGA-GFP TGF-b/SMAD3 reporter, GFP fluorescence, 18 h; TGF-beta stimulated, 500 pg/mL final | Potency, µM (series often up to 46.1 µM), inactives show at the top dose activity, negative = inhibition, actives largely listed as inhibitors | actives 1.2% (n = 410,000) | AID 588855; note: % is set by controls: 0 for no effect and ±100 for the full control effect; nearly all actives have a fitted effect of over 65% in size
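First, reporter cells (HEPG2 CAGA-GFP) rested 2 h at 37 degrees C. Next, compounds were pinned in and TGF-beta added to 500 pg/mL final. After 18 h, GFP was imaged per cell and summed per well.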
DT40 TDP1 no CPT = qHTS for Inhibitors of human tyrosyl-DNA phosphodiesterase 1 (TDP1): qHTS in cells in absence of CPT; DT40 Tdp1-/- hTDP1 cells, no CPT, ATP luminescence, 48 h; actives 15% (n = 420,000); Potency, µM (doses to about 46.2 µM), inactives show at the highest dose activity change, negative = growth inhibition, usual class: inhibitors; note: % is set by controls: 0 for no effect and ±100 for the full control effect; nearly all actives have a fitted effect of over 55% in size
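Seeded 400 DT40-hTDP1 cells/well (vehicle DMSO, no 20 nM CPT); pinned compounds; ≥48 hr at 37 °C; CellTiter-Glo luminescence as viability measure.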
TGFb confirm = confirmation of TGF-b signaling inhibitors in HepG2 reporter cells; HepG2 CAGA-GFP TGF-b reporter, GFP fluorescence, 18 h; cells stimulated with TGF-beta, 500 pg/mL; actives 63% (n = 1,600); Potency, µM (top dose mostly 46.1 µM), inactives show at the highest dose activity, negative = inhibition, actives largely listed as inhibitors; shares compounds with TGFb inhibitor; note: % is set by controls: 0 for no effect and ±100 for the full control effect; nearly all actives have a fitted effect of over 65% in size
HepG2 tox-2 = HepG2 cytotoxicity, TGF-b inhibitor counterscreen; shares compounds with TGFb inhibitor; HepG2 CAGA-GFP viability, ATP luminescence, 18 h; cells stimulated with TGF-beta, 500 pg/mL; Potency, µM (highest dose often 46.1 µM), inactives show top-dose activity, negative = cytotoxicity, most hits filed as inhibitors; actives 27% (n = 1,600); AID 720535; note: % is set by controls: 0 for no effect and ±100 for the full control effect; nearly all actives have a fitted effect of over 70% in size
CCL64 TGFb inh = blocks TGF-b signaling in CCL64 reporter cells; shares compounds with TGFb inhibitor; actives 41% (n = 1,600); AID 720536; Potency, µM (top dose mostly 46.1 µM), inactives show at the highest dose activity, negative = inhibition, hits mostly inhibitors; CCL64 CAGA-GFP reporter, TGF-b stimulated, GFP fluorescence, 18 h; note: nearly all actives have a fitted effect of over 65% in size
TGFb COP inh = TGF-b inhibition validated with COP promoter; shares compounds with TGFb inhibitor; Potency, µM (series often up to 46.1 µM), without a hit: top-dose activity, negative = inhibition, most hits filed as inhibitors; AID 720537; HepG2 COP-GFP TGF-b reporter, GFP fluorescence, 18 h; cells stimulated by added recombinant TGF-beta; actives 3% (n = 1,600); note: nearly all actives have a fitted effect of over 70% in size
Numbers without * were called inactive; i = inactive; ? = inconclusive; nt = no result shown. Rows were chosen to be rich in hits. Some 17% of all compounds tested hit in one or more screens of this group. Calls come from the whole dose curve; as a rule, active = well fitted curve in the direction sought with a large enough effect; inconclusive = small, poorly fitted or top-dose-only effect, or another doubt; inactive = no such curve, though single readings can be large; an effect the other way counts as inactive or inconclusive. Potency is the fitted concentration of half-maximal effect.

SMILES	TDP1 cell CPT	ATXN2 expr inh	ATXN viability	HepG2 tox-1	TGFb inhibitor	DT40 TDP1 no CPT	TGFb confirm	HepG2 tox-2	CCL64 TGFb inh	TGFb COP inh
COc1ccc(C(C)(O)c2nc(-c3cccc(F)c3)cs2)cc1 (centres undefined)	?	-11%	i	-38%	-20%	?	nt	nt	nt	nt
Cc1cccc(C)c1NS(=O)(=O)c1ccc(-c2cnc(C3CC3)o2)cc1	0.0058µM*	nt	?	-29%	4µM*	0.12µM*	2.6µM*	?	0.82µM*	52%
CN1CCN(c2ccc(-c3cccc(NC(=O)COc4ccc(Cl)cc4Cl)c3)nn2)CC1	?	-18%	i	-19%	1%	?	nt	nt	nt	nt
COc1ccc(C(NC(=O)C2CCN(CCOc3ccc(Cl)cc3Cl)CC2)c2cccs2)cc1 (centres undefined)	?	-24%	?	5µM*	4.5µM*	16µM*	?	?	?	?
Oc1ccc(C[C@H]2CNC(=S)N2CC2CCCN2C[C@H](Cc2ccccc2)N2C[C@H](Cc3ccc(O)cc3)N(CC3CCCCC3)C2=S)cc1 (some centres undefined)	?	?	?	-52%	5.6µM*	21µM*	15µM*	?	4.1µM*	30%
CN1CCN(C(=O)c2ccc(Cl)cc2)CC1	-1%	-11%	i	4%	?	-10%	nt	nt	nt	nt
COc1ccc(C(=O)On2c(-c3ccc(Br)cc3)nc3ccccc3c2=O)cc1	?	?	?	-18%	13µM*	18µM*	12µM*	21µM*	21µM*	12%
CCN(C(=O)COC(=O)c1ccccc1Nc1ccccc1)c1c(N)n(Cc2ccccc2)c(=O)[nH]c1=O	?	nt	?	-9%	18µM*	?	21µM*	-24%	?	8%
COc1ccc(-c2c/c(=N\c3nc(-c4ccccc4)c(C)s3)c3ccccc3o2)cc1O	5.8µM*	?	nt	-15%	8.9µM*	4.1µM*	8.2µM*	?	4.1µM*	37%
Nc1nn(-c2ccccc2Cl)cc1-c1nn[nH]n1	17%	nt	i	139%	0%	-20%	nt	nt	nt	nt
CC1CCN(S(=O)(=O)c2cccc3cccnc23)CC1	7%	-5%	i	47%	0%	-14%	nt	nt	nt	nt
Cc1ccc(NCCCn2cnc3c(OCc4ccccc4)ncnc32)cc1C	?	?	?	-24%	18µM*	?	6.5µM*	?	?	67%
CCOC(=O)N1CCN(C(=O)COc2cccc3c2CCN(Cc2cccc(C)c2)C3=O)CC1	23µM*	-8%	i	-7%	?	15µM*	?	-25%	?	-8%
COc1ccc(NC(=S)N2CCC(NC(=O)c3ccc(OC)cc3)CC2)cc1	-26%	-29%	?	3%	14%	-29%	nt	nt	nt	nt
CCOC(=O)C1=C(COC(=O)Cc2ccccc2)NC(=O)NC1C (centres undefined)	-5%	16%	i	1%	-5%	3%	nt	nt	nt	nt
CCOC(=O)N=Nc1c2ccccc2c2nc3no[nH]c3nc12	0.41µM*	?	nt	0.79µM*	0.71µM*	1.3µM*	0.65µM*	0.73µM*	1.3µM*	0.73µM*
CCOC(=O)CN1C(=O)C(O)(C2CCc3ccccc3C2=O)c2ccccc21 (centres undefined)	?	-19%	i	-9%	-30%	?	nt	nt	nt	nt
O=C(OCc1ccccc1)N(CCCCN(CCCNCc1ccccc1)C(=O)OCc1ccccc1)CCCNCc1ccccc1	5.2µM*	?	?	5.6µM*	5µM*	5.2µM*	13µM*	8.2µM*	?	?
O=C(NN1CCCCC1)c1cccc2ccccc12	2%	6%	i	-28%	2%	-30%	nt	nt	nt	nt
O=C(Nc1cc(Sc2ccccn2)cc([N+](=O)[O-])c1)c1ccc(Cl)cc1	?	-1%	i	-24%	14µM*	23µM*	12µM*	-19%	10µM*	11%
Cc1ccc2c(C)ccc(O)c2n1	-3%	-27%	i	-6%	7.1µM*	3%	-3%	0%	-23%	-21%
Cc1ccc(S(=O)(=O)c2cn(Cc3ccc(F)cc3)c3cc(F)c(F)cc3c2=O)cc1	0%	8%	i	8%	0%	1%	nt	nt	nt	nt
CN(CCc1ccccc1)C(=O)c1cccc(NC(=O)Cc2cccc([N+](=O)[O-])c2)c1	?	-28%	?	-18%	7.1µM*	?	?	-23%	-2%	16%
Cc1ccc(NC(=O)c2cc(C(=O)c3cc(Cl)ccc3O)cn(-c3ccc(C)cc3)c2=O)cc1	18µM*	-17%	i	-35%	7.9µM*	21µM*	?	?	?	2%
CC[C@@H](CC1CCCCC1)C(=O)N(Cc1ccccc1)c1ccccc1	4.6µM*	-17%	i	-23%	2.5µM*	4.1µM*	-17%	?	?	9%
